Reference: PubChem BioAssay (Tox21)
Records with an inconclusive call do not appear. The source made the active and inactive calls. Unless noted, calls follow the shape of the full dose curve.

Legend:
[1] = Nuclear factor erythroid 2-related factor 2/antioxidant responsive element (Nrf2/ARE) small molecule agonists: qHTS cell viability counter screen in human keratinocytes (AID 1919968; active = well fitted curve in the direction sought with a large enough effect in the repeat runs; an effect the other way counts as inactive or inconclusive; also: nearly all actives have a fitted effect of over 55% in size)
How it was run: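 Measured as CellTiter-Fluor fluorescence, this readout tracks cytotoxicity in the same wells as the ARE-luciferase screen. HaCaT reporter cells (1,500/well) received compounds after a 5 h pre-incubation and were exposed for 23 h.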

[2] = Nuclear factor erythroid 2-related factor 2/antioxidant responsive element (Nrf2/ARE) small molecule agonists: luciferase reporter gene qHTS assay in human keratinocytes (AID 1919969); also: nearly all actives have a fitted effect of over 35% in size
[3] = biological target: Gonadotropin-releasing hormone receptor (Homo sapiens) (UniProt P30968); assay: Human gonadotropin-releasing hormone receptor (GnRHR) small molecule agonists, calcium flux assay in GnRHR-HEK293 cells (AID 1920063); also: nearly all actives have a fitted effect of over 35% in size
Gonadotropin-releasing hormone receptor (Homo sapiens), sequence (P30968 whole entry, looked up): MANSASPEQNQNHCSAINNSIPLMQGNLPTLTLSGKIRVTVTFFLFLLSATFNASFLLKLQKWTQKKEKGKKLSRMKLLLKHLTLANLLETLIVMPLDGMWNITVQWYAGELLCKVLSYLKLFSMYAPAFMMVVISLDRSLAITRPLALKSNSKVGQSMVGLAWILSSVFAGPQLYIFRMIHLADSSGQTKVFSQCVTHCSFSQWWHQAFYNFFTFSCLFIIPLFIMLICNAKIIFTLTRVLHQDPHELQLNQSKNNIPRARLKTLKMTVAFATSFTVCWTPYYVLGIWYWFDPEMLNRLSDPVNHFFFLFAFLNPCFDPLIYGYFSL
How it was run: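 Fluorescence kinetics (480 nm excitation, 540 nm emission; 3 min, 1 s steps) report calcium mobilisation in human GnRHR-HEK293 cells in agonist mode. Dye incubation: 1 h, 37 C.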

[4] = biological target: KiSS-1 receptor (Homo sapiens) (UniProt Q969F8); assay: Human kisspeptin (KISS1R) small molecule agonists, calcium flux assay in KISS1R-HEK293 cells (AID 1920064; active = well fitted curve in the direction sought with a large enough effect in the repeat runs; an effect the other way counts as inactive or inconclusive)
KiSS-1 receptor (Homo sapiens), sequence (Q969F8 whole entry, looked up): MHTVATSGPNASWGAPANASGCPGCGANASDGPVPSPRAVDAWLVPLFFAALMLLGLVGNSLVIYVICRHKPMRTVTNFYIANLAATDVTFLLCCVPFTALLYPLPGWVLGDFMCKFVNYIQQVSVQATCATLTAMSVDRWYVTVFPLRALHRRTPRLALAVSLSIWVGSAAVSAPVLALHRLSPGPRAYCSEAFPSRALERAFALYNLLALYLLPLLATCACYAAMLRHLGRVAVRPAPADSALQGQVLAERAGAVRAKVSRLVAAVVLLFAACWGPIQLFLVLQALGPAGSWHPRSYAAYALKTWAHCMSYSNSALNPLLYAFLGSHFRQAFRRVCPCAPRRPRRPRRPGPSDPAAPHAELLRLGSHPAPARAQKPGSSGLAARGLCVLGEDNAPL
How it was run: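 Measures KISS1R agonism through calcium-sensitive dye fluorescence in stably transfected HEK293 cells, read for 3 min after pin-tool compound delivery; 15-point titrations in triplicate.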

[5] = G protein-coupled receptor (GPCR) small molecule agonists, calcium flux assay: HEK293 wild type cell line counter screen (AID 1920065)
How it was run: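 Readout: fluorescence at 480 nm excitation/540 nm emission, sampled at 1 s intervals for 3 min. Cells had been cultured 18 h, then dye-loaded 1 h at 37 C before compound or ATP addition.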

[6] = p53 small molecule agonists, cell-based qHTS assay with human liver microsomes (AID 1963577)
How it was run: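 p53RE-bla reporter cells were pre-incubated 5 h at 37 C, then treated with compounds plus human liver microsomes (0.5 mg/mL final) and NADPH (0.5 mg/mL final) for 16 h at 37 C. Beta-lactamase activity was read by LiveBLAzer fluorescence after 2 h at room temperature.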

[7] = p53 small molecule agonists, cell-based qHTS assay with rat liver microsomes (AID 1963578)
How it was run: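 p53RE-bla cells were exposed to compounds together with rat liver microsomes (0.5 mg/mL final) and NADPH (0.5 mg/mL final) for 16 h at 37 C, then read by LiveBLAzer beta-lactamase fluorescence after 2 h at room temperature.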

[8] = p53 small molecule agonists, cell-based qHTS assay with human liver microsomes: qHTS cell viability counter screen (AID 1963579); also: nearly all actives have a fitted effect of over 45% in size
How it was run: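 p53RE-bla cells (4,000/well) were pre-incubated 5 h at 37 C, then given compounds in DMSO plus human liver microsomes (0.5 mg/mL final) and NADPH (0.5 mg/mL final) for 16 h at 37 C. Viability was read by CellTiter-Glo luminescence.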

[9] = p53 small molecule agonists, cell-based qHTS assay with rat liver microsomes: qHTS cell viability counter screen (AID 1963580); also: nearly all actives have a fitted effect of over 45% in size
How it was run: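 Viability is assessed in parallel with the p53 reporter read: HCT-116 p53RE-bla cells receive compounds plus rat microsomes and NADPH (0.5 mg/mL final apiece), incubate 16 h at 37 C, and then CellTiter-Glo luminescence is recorded.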

[10] = p53 small molecule agonists, cell-based qHTS assay (AID 1963582; active = well fitted activation curve with a large enough effect in the signal ratio in the repeat runs, not every such curve was filed as active; the % refers to the signal ratio)
How it was run: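 Compounds are pin-transferred in DMSO onto p53RE-bla cells and incubated 16 h at 37 C. The B/G FRET beta-lactamase substrate is then applied for 2 h at RT and fluorescence recorded.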

[11] = biological target: 5-hydroxytryptamine receptor 2A (Homo sapiens) (UniProt P28223); assay: 5-hydroxytryptamine receptor 2A (HTR2A) small molecule antagonists, cell-based qHTS assay (AID 1963586); also: nearly all actives have a fitted effect of over 45% in size
5-hydroxytryptamine receptor 2A (Homo sapiens), sequence (P28223 whole entry, looked up): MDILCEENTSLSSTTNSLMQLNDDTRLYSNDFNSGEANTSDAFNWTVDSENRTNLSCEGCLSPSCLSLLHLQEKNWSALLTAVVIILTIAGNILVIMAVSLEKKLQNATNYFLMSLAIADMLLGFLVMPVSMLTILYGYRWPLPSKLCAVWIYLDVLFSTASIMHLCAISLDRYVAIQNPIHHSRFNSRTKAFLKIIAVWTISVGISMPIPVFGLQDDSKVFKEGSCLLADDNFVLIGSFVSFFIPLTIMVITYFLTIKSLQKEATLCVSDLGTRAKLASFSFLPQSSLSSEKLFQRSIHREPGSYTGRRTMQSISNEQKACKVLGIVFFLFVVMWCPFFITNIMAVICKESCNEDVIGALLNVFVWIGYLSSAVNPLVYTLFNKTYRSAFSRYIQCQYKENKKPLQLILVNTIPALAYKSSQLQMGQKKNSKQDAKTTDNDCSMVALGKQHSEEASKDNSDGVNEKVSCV
How it was run: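 Antagonist-mode intracellular calcium assay: DOI (4 nM) added after 5 min compound pre-incubation at room temperature to dye-loaded HTR2A-CHO cells. Fluorescence followed for 3 min, sampled every second.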

[12] = biological target: 5-hydroxytryptamine receptor 2A (Homo sapiens) (UniProt P28223); assay: 5-hydroxytryptamine receptor 2A (HTR2A) small molecule agonists, cell-based qHTS assay (AID 1963587); also: nearly all actives have a fitted effect of over 30% in size
How it was run: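 CHO cells stably expressing human HTR2A, plated 18 h, loaded with calcium dye 1 h at 37 C. Agonist mode: compounds added and intracellular calcium fluorescence recorded kinetically for 2 min at 1 sec intervals.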

[13] = biological target: Muscarinic acetylcholine receptor M1 (Homo sapiens) (UniProt P11229); assay: Cholinergic receptor muscarinic 1 (CHRM1) small molecule antagonists, cell-based qHTS assay (AID 1963588); also: nearly all actives have a fitted effect of over 40% in size
Muscarinic acetylcholine receptor M1 (Homo sapiens), sequence (P11229 whole entry, looked up): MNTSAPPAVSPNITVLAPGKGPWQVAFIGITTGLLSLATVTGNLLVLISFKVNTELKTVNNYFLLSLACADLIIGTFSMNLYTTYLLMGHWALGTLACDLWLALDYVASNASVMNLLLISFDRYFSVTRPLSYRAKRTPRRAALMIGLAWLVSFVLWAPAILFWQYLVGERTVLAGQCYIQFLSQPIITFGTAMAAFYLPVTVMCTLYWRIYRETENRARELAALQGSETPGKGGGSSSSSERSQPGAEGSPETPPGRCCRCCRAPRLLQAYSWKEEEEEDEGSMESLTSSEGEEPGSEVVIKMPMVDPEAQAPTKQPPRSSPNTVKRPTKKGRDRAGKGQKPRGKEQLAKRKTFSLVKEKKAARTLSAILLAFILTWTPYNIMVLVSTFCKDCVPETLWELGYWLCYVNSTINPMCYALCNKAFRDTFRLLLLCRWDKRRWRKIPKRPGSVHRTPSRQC
How it was run: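 CHRM1-CHO calcium-flux assay, antagonist mode. Cells were seeded 18 h, dye-loaded 1 h at 37 C and given compound for 5 min at RT, then acetylcholine was added at 50nM. FDSS fluorescence was read 3 min; 15 concentrations, three runs.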

[14] = biological target: Muscarinic acetylcholine receptor M1 (Homo sapiens) (UniProt P11229); assay: Cholinergic receptor muscarinic 1 (CHRM1) small molecule agonists, cell-based qHTS assay (AID 1963589); also: nearly all actives have a fitted effect of over 35% in size
How it was run: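 Each compound was tested at 15 concentrations across three independent runs on dye-loaded CHO cells stably expressing human CHRM1, reading intracellular calcium fluorescence kinetically at 1 sec intervals.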

[15] = cAMP Responsive Elements (CRE) small molecule agonists, cell-based qHTS assay (AID 1963590)
How it was run: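 Cell line: CRE-bla HEK 293T; medium DMEM/10% dialyzed FBS/0.1 mM NEAA/1 mM pyruvate/25 mM HEPES; 3 h compound exposure; beta-lactamase FRET readout after 2 h substrate loading at RT.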

[16] = cAMP Responsive Elements (CRE) small molecule antagonists, cell-based qHTS assay (AID 1963591; active = well fitted inhibition curve with a large enough effect in the signal ratio in the repeat runs, not every such curve was filed as active; the % refers to the signal ratio)
How it was run: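 Inhibition of NKH477-driven (0.25 uM final) CRE-beta-lactamase signal in HEK293T cells, 3 h compound exposure at 37 °C, detected by FRET substrate fluorescence.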

[17] = biological target: Beta-2 adrenergic receptor (Homo sapiens) (UniProt P07550); assay: Adrenergic beta2 receptor (ADRB2) small molecule antagonists, cell-based qHTS assay (AID 1963592); also: series mostly up to about 92 µM; nearly all actives have a fitted effect of over 50% in size
Beta-2 adrenergic receptor (Homo sapiens), sequence (P07550 whole entry, looked up): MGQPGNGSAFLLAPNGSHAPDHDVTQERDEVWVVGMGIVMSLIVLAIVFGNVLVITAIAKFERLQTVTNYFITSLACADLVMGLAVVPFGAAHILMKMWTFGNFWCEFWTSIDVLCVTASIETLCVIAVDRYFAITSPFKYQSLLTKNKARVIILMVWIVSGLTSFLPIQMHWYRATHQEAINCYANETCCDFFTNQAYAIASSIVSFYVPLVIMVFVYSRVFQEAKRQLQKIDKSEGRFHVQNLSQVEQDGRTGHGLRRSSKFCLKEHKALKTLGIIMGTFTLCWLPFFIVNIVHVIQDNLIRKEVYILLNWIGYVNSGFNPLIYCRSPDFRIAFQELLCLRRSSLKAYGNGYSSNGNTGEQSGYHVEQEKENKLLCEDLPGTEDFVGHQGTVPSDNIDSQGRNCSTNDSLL
How it was run: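 Cells (CHO, stable ADRB2 overexpression) incubated 18-20hr at 37C; compounds added from DMSO; agonist mix (1nM isoproterenol, 100uM IBMX, 25uM Ro-20-1724) added; 0.5hr RT; d2-cAMP and anti-cAMP-cryptate added; 1hr RT; 665/615 nm read.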

[18] = biological target: D(2) dopamine receptor (Homo sapiens) (UniProt P14416); assay: Dopamine D2 receptor (DRD2) small molecule agonists, cell-based qHTS assay (AID 1963594); also: nearly all actives have a fitted effect of over 35% in size
D(2) dopamine receptor (Homo sapiens), sequence (P14416 whole entry, looked up): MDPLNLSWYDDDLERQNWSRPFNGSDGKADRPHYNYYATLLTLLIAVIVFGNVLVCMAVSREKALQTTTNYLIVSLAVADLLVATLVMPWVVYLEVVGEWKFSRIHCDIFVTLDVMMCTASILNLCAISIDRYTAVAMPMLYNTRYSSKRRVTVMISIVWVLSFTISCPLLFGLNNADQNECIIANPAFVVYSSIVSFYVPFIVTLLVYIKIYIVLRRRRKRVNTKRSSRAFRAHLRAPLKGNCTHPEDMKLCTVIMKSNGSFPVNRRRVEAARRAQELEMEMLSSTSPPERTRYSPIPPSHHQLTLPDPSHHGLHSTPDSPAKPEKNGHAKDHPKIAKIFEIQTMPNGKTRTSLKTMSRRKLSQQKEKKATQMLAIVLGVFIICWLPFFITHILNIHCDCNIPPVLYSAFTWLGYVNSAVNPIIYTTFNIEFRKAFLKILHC
How it was run: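 HEK293 cells stably expressing human DRD2, pre-treated with PDE inhibitor Ro20-1724 (0.1 mM final) and compound 10 min at room temperature, then stimulated with NKH477 (200nM […]) for 30 min. cAMP read by HTRF (665/620 nm).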

[19] = biological target: D(2) dopamine receptor (Homo sapiens) (UniProt P14416); assay: Dopamine D2 receptor (DRD2) small molecule antagonists, cell-based qHTS assay (AID 1963595; active = well fitted inhibition curve with a large enough effect in the signal ratio in the repeat runs, with a control signal flat; the % refers to the signal ratio)
How it was run: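 HEK293 cells stably expressing DRD2, preincubated with 0.1 mM Ro20-1724 and compounds 10 min, were stimulated with 200 nM NKH477 plus 12 nM quinpirole for 30 min at room temperature; cAMP measured by HTRF (665/620 nm).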

[20] = biological target: Beta-2 adrenergic receptor (Homo sapiens) (UniProt P07550); assay: Adrenergic beta2 receptor (ADRB2) small molecule agonists, cell-based qHTS assay (AID 1963593);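 also: CHO cells stably overexpressing human ADRB2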
How it was run: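 CHO cells stably over-expressing ADRB2 were plated overnight at 37C, then dosed with compounds plus a stimulation mix containing 100uM IBMX and 25uM Ro-20-1724 for 0.5hr at room temperature. cAMP was measured by HTRF competition, 1hr.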

Measured: Potency

COC(C)OC
not listed: [20]
inactive: all other assays above

COc1ccccc1OC(=O)Oc1ccccc1OC
not listed: [15]
inactive: all other assays above

C=Cc1ccccc1C=C
not listed: [20]
inactive: all other assays above

C=CC(=O)OCCOCCOCC
not listed: [20]
inactive: all other assays above

CC(=O)CC(c1ccc([N+](=O)[O-])cc1)c1c(O)c2ccccc2oc1=O (configuration not stated)
not listed: [17]
inactive: all other assays above

C#CCOC(=O)[C@@H](C)Oc1ccc(Oc2ncc(Cl)cc2F)cc1
not listed: [15] | [20]
inactive: all other assays above

CN1CC(=O)N/C1=N/C(=O)Nc1cccc(Cl)c1
not listed: [16]
inactive: all other assays above
